Measurements: the supplement of paper PMC11732987, “Enantioselective OTUD7B fragment discovery through chemoproteomics screening and high-throughput optimisation” (Communications Chemistry, 2025)
Values without a mark were called inactive.

Assays:
Assay in all cases: log2 ratio of Biotin-Ahx-Ub-VS probe labelling (fragment/DMSO); higher = less target engagement (more negative = stronger competition), active = hit call of the paper (q ≤ 0.05, log2 ratio ≤ -1)
Conditions in all cases: compound concentration: 200 uM; treatment time: 3 h
[1] = compound: CC(C)CN(C1CC1)C(=O)CCl
Method in brief: (§1)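 The table lists average log2 ratios of fragment over vehicle, from an unpaired t-test on global-median-normalised Spectronaut label-free quantities. Proteins with ≥2 unique peptides were used. Samples were HEK293T lysate (495 µg) treated in triplicate with fragment at 200 µM or vehicle for 3 h, then with Biotin-Ahx-Ub-VS (0.5 µM final) for 1 h, with labelled DUBs NeutrAvidin-enriched and run by diaPASEF LC-MS/MS.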

[2] = compound: CC(NC(=O)CCl)c1cccs1
Method in brief: as §1

[3] = compound: CC1CCCCC1NC(=O)CCl
Method in brief: as §1

[4] = compound: CC1CCCCN1C(=O)CCl
Method in brief: as §1

[5] = compound: CC1CN(CC(C)O1)C(=O)CCl
Method in brief: as §1

[6] = compound: CN(C1CCCCC1)C(=O)CCl
Method in brief: as §1

[7] = compound: Cc1cc(NC(=O)CCl)no1
Method in brief: as §1

[8] = compound: Cc1cccc(NC(=O)CCl)c1
Method in brief: as §1

[9] = compound: Cc1nc(NC(=O)CCl)sc1C
Method in brief: as §1

[10] = compound: Cc1nnc(NC(=O)CCl)s1
Method in brief: as §1

[11] = compound: Cl.Cc1ncsc1CNC(=O)CCl
Method in brief: as §1

[12] = compound: ClCC(=O)N1CCCCCCC1
Method in brief: as §1

[13] = compound: ClCC(=O)NC1(CCCC1)C#N
Method in brief: as §1

[14] = compound: ClCC(=O)NCC1CCC1
Method in brief: as §1

[15] = compound: ClCC(=O)NCC1CCCO1
Method in brief: as §1

[16] = compound: ClCC(=O)NCc1ccco1
Method in brief: as §1

[17] = compound: ClCC(=O)Nc1cccc(Cl)c1
Method in brief: as §1

Chain of UniProt Q96K76 (Q96K76 whole entry): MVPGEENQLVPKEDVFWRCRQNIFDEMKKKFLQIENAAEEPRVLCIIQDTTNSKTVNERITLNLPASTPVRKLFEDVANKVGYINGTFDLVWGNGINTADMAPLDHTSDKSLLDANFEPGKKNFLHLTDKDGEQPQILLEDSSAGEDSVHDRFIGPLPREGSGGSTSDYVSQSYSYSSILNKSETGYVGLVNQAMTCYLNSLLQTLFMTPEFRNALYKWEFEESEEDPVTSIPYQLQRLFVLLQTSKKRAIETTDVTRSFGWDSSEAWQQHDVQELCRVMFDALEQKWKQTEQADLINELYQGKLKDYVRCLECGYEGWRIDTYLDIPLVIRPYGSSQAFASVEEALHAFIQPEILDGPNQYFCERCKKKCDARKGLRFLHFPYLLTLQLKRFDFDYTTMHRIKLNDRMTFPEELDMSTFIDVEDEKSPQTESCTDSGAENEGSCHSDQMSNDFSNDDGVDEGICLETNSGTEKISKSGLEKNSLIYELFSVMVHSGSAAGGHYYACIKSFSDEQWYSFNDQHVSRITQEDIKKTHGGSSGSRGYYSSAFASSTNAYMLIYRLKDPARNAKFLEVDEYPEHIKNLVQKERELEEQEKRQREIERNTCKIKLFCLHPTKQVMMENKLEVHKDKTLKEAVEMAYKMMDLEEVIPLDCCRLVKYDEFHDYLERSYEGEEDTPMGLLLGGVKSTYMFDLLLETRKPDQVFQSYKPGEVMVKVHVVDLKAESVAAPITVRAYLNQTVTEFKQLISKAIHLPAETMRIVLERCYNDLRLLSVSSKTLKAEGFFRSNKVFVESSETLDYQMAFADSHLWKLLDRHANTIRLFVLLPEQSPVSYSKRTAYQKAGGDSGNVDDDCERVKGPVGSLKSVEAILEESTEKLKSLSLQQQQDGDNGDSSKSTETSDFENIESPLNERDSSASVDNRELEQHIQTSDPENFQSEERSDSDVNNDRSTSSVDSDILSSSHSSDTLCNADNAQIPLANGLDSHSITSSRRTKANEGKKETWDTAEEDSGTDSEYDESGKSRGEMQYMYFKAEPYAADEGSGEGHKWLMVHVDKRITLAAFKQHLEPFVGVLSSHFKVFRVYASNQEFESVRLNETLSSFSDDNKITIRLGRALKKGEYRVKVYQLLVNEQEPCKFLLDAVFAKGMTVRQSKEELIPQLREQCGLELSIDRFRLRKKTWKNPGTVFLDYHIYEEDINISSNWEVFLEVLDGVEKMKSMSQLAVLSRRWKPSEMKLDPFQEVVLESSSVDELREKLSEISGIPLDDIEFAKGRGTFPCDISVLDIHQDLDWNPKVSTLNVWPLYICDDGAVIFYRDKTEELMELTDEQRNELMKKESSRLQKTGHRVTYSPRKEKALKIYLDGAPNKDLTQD
Chain of UniProt P09936 (P09936 whole entry, looked up): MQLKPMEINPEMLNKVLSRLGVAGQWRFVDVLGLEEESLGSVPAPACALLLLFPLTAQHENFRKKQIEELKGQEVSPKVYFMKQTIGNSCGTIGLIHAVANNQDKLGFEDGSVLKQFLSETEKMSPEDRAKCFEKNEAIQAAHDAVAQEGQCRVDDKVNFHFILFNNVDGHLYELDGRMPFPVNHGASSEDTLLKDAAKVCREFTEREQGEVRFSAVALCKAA
Chain of UniProt P51665 (P51665 whole entry): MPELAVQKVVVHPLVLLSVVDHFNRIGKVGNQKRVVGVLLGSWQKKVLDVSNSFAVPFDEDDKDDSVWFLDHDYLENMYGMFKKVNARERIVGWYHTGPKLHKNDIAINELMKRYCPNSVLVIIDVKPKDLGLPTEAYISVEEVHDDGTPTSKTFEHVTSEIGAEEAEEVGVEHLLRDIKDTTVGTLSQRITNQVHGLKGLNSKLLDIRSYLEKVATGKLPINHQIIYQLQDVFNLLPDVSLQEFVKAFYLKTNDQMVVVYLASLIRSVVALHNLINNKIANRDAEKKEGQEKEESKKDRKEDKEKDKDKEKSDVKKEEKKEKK
Chain of UniProt Q92905 (Q92905 whole entry, looked up): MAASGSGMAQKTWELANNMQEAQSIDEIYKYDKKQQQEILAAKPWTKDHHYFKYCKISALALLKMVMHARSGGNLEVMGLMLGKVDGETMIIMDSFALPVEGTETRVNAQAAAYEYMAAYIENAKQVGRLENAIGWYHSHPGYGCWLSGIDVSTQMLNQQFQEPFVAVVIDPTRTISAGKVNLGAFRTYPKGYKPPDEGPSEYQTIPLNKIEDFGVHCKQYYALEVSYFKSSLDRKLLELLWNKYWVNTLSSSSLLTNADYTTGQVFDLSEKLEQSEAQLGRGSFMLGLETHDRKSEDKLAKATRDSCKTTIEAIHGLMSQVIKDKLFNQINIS
Chain of UniProt Q70EL1 (Q70EL1 whole entry): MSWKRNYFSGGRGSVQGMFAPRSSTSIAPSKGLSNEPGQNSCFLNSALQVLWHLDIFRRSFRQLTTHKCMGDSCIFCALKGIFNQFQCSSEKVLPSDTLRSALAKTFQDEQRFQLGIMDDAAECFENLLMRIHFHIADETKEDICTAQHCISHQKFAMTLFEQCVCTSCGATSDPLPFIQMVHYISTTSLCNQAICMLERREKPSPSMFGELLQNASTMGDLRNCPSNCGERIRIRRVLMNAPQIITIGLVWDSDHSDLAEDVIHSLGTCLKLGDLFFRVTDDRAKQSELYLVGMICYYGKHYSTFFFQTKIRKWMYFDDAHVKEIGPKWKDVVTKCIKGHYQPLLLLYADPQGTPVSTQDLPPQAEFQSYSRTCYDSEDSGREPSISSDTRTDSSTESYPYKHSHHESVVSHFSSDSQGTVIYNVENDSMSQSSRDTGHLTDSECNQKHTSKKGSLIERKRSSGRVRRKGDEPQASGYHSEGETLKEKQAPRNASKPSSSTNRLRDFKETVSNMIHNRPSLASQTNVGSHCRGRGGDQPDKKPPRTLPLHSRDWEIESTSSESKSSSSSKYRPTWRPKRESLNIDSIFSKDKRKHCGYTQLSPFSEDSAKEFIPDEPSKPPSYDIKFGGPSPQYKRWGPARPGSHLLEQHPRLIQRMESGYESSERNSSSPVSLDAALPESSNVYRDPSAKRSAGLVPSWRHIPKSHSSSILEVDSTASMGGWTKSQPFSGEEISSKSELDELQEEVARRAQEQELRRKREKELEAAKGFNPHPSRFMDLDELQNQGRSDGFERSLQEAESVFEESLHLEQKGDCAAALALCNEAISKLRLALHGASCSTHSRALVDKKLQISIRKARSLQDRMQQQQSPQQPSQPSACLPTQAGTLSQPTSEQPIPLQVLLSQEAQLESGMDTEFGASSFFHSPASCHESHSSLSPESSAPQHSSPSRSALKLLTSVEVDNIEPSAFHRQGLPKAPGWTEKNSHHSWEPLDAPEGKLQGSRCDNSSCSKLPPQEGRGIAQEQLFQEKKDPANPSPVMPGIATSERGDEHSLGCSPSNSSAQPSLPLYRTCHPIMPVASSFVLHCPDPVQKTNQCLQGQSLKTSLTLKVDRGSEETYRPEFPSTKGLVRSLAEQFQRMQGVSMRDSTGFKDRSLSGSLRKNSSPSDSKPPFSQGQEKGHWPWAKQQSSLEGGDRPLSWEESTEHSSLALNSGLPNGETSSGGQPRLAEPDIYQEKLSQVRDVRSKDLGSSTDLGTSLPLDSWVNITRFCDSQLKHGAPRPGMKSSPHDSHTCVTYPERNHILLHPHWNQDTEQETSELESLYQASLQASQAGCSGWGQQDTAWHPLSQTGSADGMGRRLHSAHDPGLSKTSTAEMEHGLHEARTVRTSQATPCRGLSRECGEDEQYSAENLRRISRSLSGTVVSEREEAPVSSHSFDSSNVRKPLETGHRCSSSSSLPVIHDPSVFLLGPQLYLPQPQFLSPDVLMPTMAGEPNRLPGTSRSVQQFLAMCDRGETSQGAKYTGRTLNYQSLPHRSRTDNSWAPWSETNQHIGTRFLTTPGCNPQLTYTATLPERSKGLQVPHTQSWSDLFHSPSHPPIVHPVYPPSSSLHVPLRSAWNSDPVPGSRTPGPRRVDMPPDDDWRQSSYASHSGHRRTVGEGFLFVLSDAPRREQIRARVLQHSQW
Chain of UniProt Q5VVQ6 (Q5VVQ6 whole entry): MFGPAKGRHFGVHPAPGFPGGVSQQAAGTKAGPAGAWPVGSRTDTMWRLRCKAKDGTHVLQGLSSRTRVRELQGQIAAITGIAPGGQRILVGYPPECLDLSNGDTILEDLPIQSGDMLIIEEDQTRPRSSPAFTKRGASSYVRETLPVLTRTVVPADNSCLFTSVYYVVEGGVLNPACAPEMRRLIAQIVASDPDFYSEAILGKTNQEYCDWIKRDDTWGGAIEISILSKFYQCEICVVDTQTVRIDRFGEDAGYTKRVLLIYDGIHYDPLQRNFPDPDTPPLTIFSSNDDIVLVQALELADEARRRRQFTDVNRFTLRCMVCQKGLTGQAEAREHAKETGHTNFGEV
Chain of UniProt P15374 (P15374 whole entry): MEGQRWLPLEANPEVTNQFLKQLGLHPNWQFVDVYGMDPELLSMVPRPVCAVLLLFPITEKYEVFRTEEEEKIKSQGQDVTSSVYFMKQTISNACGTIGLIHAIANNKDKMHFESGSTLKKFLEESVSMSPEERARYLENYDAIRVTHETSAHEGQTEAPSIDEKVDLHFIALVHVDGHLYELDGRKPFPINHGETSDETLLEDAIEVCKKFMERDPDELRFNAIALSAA

Target	log2 ratio of Biotin-Ahx-Ub-VS probe labelling [1]	log2 ratio of Biotin-Ahx-Ub-VS probe labelling [2]	log2 ratio of Biotin-Ahx-Ub-VS probe labelling [3]	log2 ratio of Biotin-Ahx-Ub-VS probe labelling [4]	log2 ratio of Biotin-Ahx-Ub-VS probe labelling [5]	log2 ratio of Biotin-Ahx-Ub-VS probe labelling [6]	log2 ratio of Biotin-Ahx-Ub-VS probe labelling [7]	log2 ratio of Biotin-Ahx-Ub-VS probe labelling [8]	log2 ratio of Biotin-Ahx-Ub-VS probe labelling [9]	log2 ratio of Biotin-Ahx-Ub-VS probe labelling [10]	log2 ratio of Biotin-Ahx-Ub-VS probe labelling [11]	log2 ratio of Biotin-Ahx-Ub-VS probe labelling [12]	log2 ratio of Biotin-Ahx-Ub-VS probe labelling [13]	log2 ratio of Biotin-Ahx-Ub-VS probe labelling [14]	log2 ratio of Biotin-Ahx-Ub-VS probe labelling [15]	log2 ratio of Biotin-Ahx-Ub-VS probe labelling [16]	log2 ratio of Biotin-Ahx-Ub-VS probe labelling [17]
USP34 (UniProt Q70CQ2)	-0.0417	-0.172	-0.119	-0.00177	-0.247	-0.0987	-0.256	-0.0637	-0.0566	-0.451	-0.0758	-0.0409	-0.0189	0.000583	0.219	-0.146	-0.774
COPS5 (UniProt Q92905)	-0.228	0.105	-0.102	-0.0488	-0.0269	0.0396	-0.141	-0.303	-0.00505	-0.0303	0.0391	0.0347	0.203	0.0382	0.0301	0.0105	0.27
USP36 (UniProt Q9P275)	-0.165	0.124	-0.354	-0.058	-0.116	-0.0255	-0.0892	-0.141	-0.166	-0.233	0.171	-0.19	-0.191	-0.134	-0.189	-0.185	-0.132
PSMD7 (UniProt P51665)	-0.0028	-0.0716	0.132	-0.25	-0.394	-0.133	-0.0871	-0.0249	0.0653	-0.0837	-0.291	-0.184	-0.279	-0.286	0.0364	-0.47	-0.124
UCHL3 (UniProt P15374)	0.39	0.116	0.0229	0.0176	0.122	-0.0569	-0.129	-0.345	0.56	0.214	0.504	0.341	-0.0242	0.0333	0.275	0.103	-0.827
USP54 (UniProt Q70EL1)	0.0698	0.582	0.646	0.245	0.658	0.179	0.204	0.439	0.226	0.528	0.34	-0.205	0.194	0.336	0.0874	0.439	0.681
USP24 (UniProt Q9UPU5)	-0.191	-0.0286	-0.426	-0.579	-0.301	-0.575	-0.201	-0.537	-0.319	-0.639	-0.322	-0.475	-0.116	0.00205	0.122	-0.238	-1.4 (active)
USP42 (UniProt Q9H9J4)	0.361	-0.342	-0.295	-0.305	-0.42	-0.0896	0.113	0.381	0.125	0.374	0.49	0.0331	-0.72	-0.299	-0.0821	-0.125	0.584
YOD1 (UniProt Q5VVQ6)	0.253	0.0444	0.0365	-0.412	-0.152	0.18	-0.323	-0.308	0.241	-0.155	-0.266	0.106	0.0345	0.0106	0.189	0.0867	-0.836
VCPIP1 (UniProt Q96JH7)	-0.221	-1.63 (active)	-0.946	-0.492	-0.305	-0.056	-1.46 (active)	-1.21 (active)	-0.628	-0.412	-1.34 (active)	-0.205	-0.518	-0.707	-0.226	-0.695	-2.08 (active)
USP47 (UniProt Q96K76)	-0.233	-0.0445	0.00775	-0.363	0.145	-0.299	-0.276	-0.708	-0.108	-0.366	0.0602	-0.137	0.0163	-0.243	-0.458	-0.679	-0.241
UCHL1 (UniProt P09936)	-1.13 (active)	-1.4 (active)	-1.18 (active)	-1.34 (active)	-1.75 (active)	-1.52 (active)	-1.21 (active)	-1.8 (active)	-1.21 (active)	-1.48 (active)	-0.693	-1.43 (active)	-2.07 (active)	-1.66 (active)	-1.22 (active)	-1.39 (active)	-2.02 (active)
